Among the data in PubChem BioAssay (NCATS) are Potency values, retold here.

Test [1] can be described thus: Quantitative High-Throughput drug screen in 47 multiple myeloma cell lines against the NCATS MIPE library collection: U266_ATCC cell viability assay (AID 1919864). Note: nearly all actives have a fitted effect of over 35% in size. The method, boiled down: (§1)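 Viability after 48 h drug exposure was measured as ATP-dependent luminescence. Cells, 500 per well, sat at 37 °C under 5% CO2; DMSO wells set 100%, media-only wells 0%.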
Test [2] in a line: Quantitative High-Throughput drug screen in 47 multiple myeloma cell lines against the NCATS MIPE library collection: XG6_PLB cell viability assay (AID 1919865). Note: nearly all actives have a fitted effect of over 40% in size. The method, boiled down: as §1
A short description of test [3]: Quantitative High-Throughput drug screen in 47 multiple myeloma cell lines against the NCATS MIPE library collection: XG1_PLB cell viability assay (AID 1919866). Note: nearly all actives have a fitted effect of over 35% in size. The method, boiled down:
as §1

Test [4] is described as follows: Quantitative High-Throughput drug screen in 47 multiple myeloma cell lines against the NCATS MIPE library collection: UTMC2_PLB cell viability assay (AID 1919868). Note: nearly all actives have a fitted effect of over 55% in size. Conditions: CellTiter-Glo ATP luminescence, 48 h; viability (% of DMSO control): at 45.8 µM (top of the series). The gist of the method:
as §1

Test [5] can be described thus: Quantitative High-Throughput drug screen in 47 multiple myeloma cell lines against the NCATS MIPE library collection: PCM6_Riken cell viability assay (AID 1919870). Note: nearly all actives have a fitted effect of over 30% in size. The gist of the method:
as §1

A short description of test [6]: Quantitative High-Throughput drug screen in 47 multiple myeloma cell lines against the NCATS MIPE library collection: RPMI8226_ATCC cell viability assay (AID 1919871). Note: nearly all actives have a fitted effect of over 30% in size. The method, boiled down: as §1
Test [7] can be described thus: Quantitative High-Throughput drug screen in 47 multiple myeloma cell lines against the NCATS MIPE library collection: KMS11_JCRBsus cell viability assay (AID 1919873). Note: nearly all actives have a fitted effect of over 50% in size. The method, boiled down: as §1
The nature of test [8]: Quantitative High-Throughput drug screen in 47 multiple myeloma cell lines against the NCATS MIPE library collection: VP6_DJ cell viability assay (AID 1919867). Note: nearly all actives have a fitted effect of over 40% in size. The gist of the method: as §1
Test [9] can be described thus: Quantitative High-Throughput drug screen in 47 multiple myeloma cell lines against the NCATS MIPE library collection: OPM2_DSMZ cell viability assay (AID 1919872). Note: nearly all actives have a fitted effect of over 30% in size. The gist of the method:
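Myeloma cell lines, 500 cells per well, exposed to MIPE 4.0 library compounds for 48 h at 37C, 5% CO2. Viability from ATP by CellTiter-Glo luminescence; normalised to DMSO (100%) and media-only (0%) wells.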

Test [10] in a line: Quantitative High-Throughput drug screen in 47 multiple myeloma cell lines against the NCATS MIPE library collection: PE2_PLB cell viability assay (AID 1919869). Note: nearly all actives have a fitted effect of over 35% in size. The gist of the method: as §1

Records with an inconclusive call do not appear. The source made the active and inactive calls. Calls come from the whole dose curve; as a rule, active = well fitted cell-killing curve with a large enough effect; inconclusive = small, poorly fitted or top-dose-only effect, or effect the other way; inactive = no such curve, though single readings can be large or run the other way.
Potency is the fitted concentration of half-maximal effect.

As for `N#Cc1ccc(COC[C@H]2O[C@@H](n3c(NCc4ccc(Cl)c(Cl)c4)nc4c(N)ncnc43)[C@@H](O)[C@@H]2O)cc1`, the Potency in [1] was 20.9 µM (active); in test [2] it was 16.6 µM (active); in test [3], 2.64 µM (active); in test [4] it was 1.32 µM (active); in test [5], 5.26 µM (active); in [6], 5.26 µM (active). In addition, in test [7], the Potency is 5.26 µM (active).
For `CC(C)Oc1ccc(C(=O)N[C@H](CNC(=O)CN(C)C)Cc2ccc(-c3cn4cccc([C@H](C)O)c4n3)cc2)cc1Cl`, the Potency is 20.9 µM (active) in test [1]; 0.105 µM (active) in test [2]; 0.148 µM (active) in test [3]; 5.26 µM (active) in [8]; 23.5 µM (active) in test [5]; 1.48 µM (active) in [9]. The Potency in [7] was 0.132 µM (active).
With `CC(C)c1cnn2c(NCc3ccccc3)cc(NCCCCCCN)nc12`, the Potency in test [1] was 2.64 µM (active); in test [2] it was 0.332 µM (active); in test [3], 0.935 µM (active); in [8] it was 11.8 µM (active); in test [10] it was 26.4 µM (active); in [5], 13.2 µM (active). In addition, the Potency in [7] was 26.4 µM (active).
With `c1coc(CNc2ncnc3nc[nH]c23)c1`, the Potency result in test [1], in test [2], in test [3] and in test [7] was “inactive” in each case. Moreover, the Potency in test [8] was 18.7 µM (active).
Take `CCN(CC)CCNC(=O)c1c(C)[nH]c(C=C2C(=O)Nc3ccc(F)cc32)c1C`: the Potency was 3.4 µM (active) in test [1]; 1.71 µM (active) in test [2]; 1.52 µM (active) in test [8]; 0.54 µM (active) in test [4]; 2.15 µM (active) in [10]; 1.52 µM (active) in test [5]. Besides, the Potency in test [6] is 10.8 µM (active); in test [9], 6.05 µM (active); in [7], 1.52 µM (active).
On to `CC[C@H](CC[C@@H](C)[C@H]1CC[C@H]2[C@@H]3CC=C4C[C@@H](O)CC[C@]4(C)[C@@H]3CC[C@]12C)C(C)C`, for which the Potency entry in test [1], in [2], in test [3], in test [10], in [5] and in test [6] was “inactive” each time. The Potency entry in test [9] and in test [7] was “inactive” in each case.
In the case of `CC(=O)O[C@H]1C[C@@H]2CC[C@H]3[C@H]4C[C@H]([N+]5(C)CCCCC5)[C@@H](OC(C)=O)[C@@]4(C)CC[C@@H]3[C@@]2(C)C[C@H]1N1CCCCC1`, the Potency entry in test [1], in [2], in test [8], in [4], in [10] and in [5] was “inactive” each time. Also, the Potency entry in test [6] and in test [7] was “inactive” throughout.
`CC(C)(C)c1nc2c3cc[nH]c(=O)c3c3cc(F)ccc3c2[nH]1`: the Potency is 1.87 µM (active) in [1]; 1.32 µM (active) in [2]; 0.743 µM (active) in test [3]; 0.833 µM (active) in test [10]; 0.743 µM (active) in test [5]; 2.96 µM (active) in [6]. Besides, the figures for the Potency in test [9] and in [7] were 1.66 µM (active) and 0.662 µM (active), respectively.
With `COc1cc(OC)c(C=CS(=O)(=O)Cc2ccc(OC)c(NCC(=O)O)c2)c(OC)c1`, the Potency in test [1] is 0.526 µM (active); in test [2], 0.833 µM (active); in [8], 0.372 µM (active); in [4], 0.166 µM (active); in [10], 0.469 µM (active); in test [5] it was 0.418 µM (active). The Potency in test [6] was 1.66 µM (active); in test [9], 0.372 µM (active); in [7] it was 0.0935 µM (active).
For the compound `CC(C)(N)c1ccc(-c2nc3ccccc3nc2-c2ccccc2)cc1`, the Potency was 23.5 µM (active) in test [1]; 5.9 µM (active) in test [2]; 7.43 µM (active) in test [3]; 7.43 µM (active) in [8]; 10.5 µM (active) in test [10]; 10.5 µM (active) in test [5]. Further, the Potency in test [7] was 18.7 µM (active).
In the case of `CCCCC(=O)O[C@]1(C(=O)CO)[C@@H](C)C[C@H]2[C@@H]3CCC4=CC(=O)C=C[C@]4(C)[C@@]3(F)[C@@H](O)C[C@@]21C`, the Potency entry in test [1], in test [2], in test [3], in test [10] and in test [9] was “inactive” throughout. Also, the Potency in test [8] was 14.8 µM (active).
With `CCc1ccc(C(=O)Nc2cc(CN3CCN(C)CC3)cc(C(F)(F)F)c2)cc1C#Cc1cnc2ccnn2c1`, the Potency was 18.7 µM (active) in test [1]; 4.18 µM (active) in test [2]; 9.35 µM (active) in test [8]; 11.8 µM (active) in test [4]; 4.69 µM (active) in [10]; 3.72 µM (active) in test [5]. The Potency in test [6] was 20.9 µM (active); in test [9] it was 14.8 µM (active); in [7], 4.69 µM (active).
As for `Cc1onc(-c2ccccc2)c1C(=O)N[C@@H]1C(=O)N2[C@@H](C(=O)O)C(C)(C)S[C@@H]12`, the Potency result in test [1], in test [2], in test [3], in test [5], in test [6] and in test [9] was “inactive” each time.
For the compound `Cc1nc(NC(=O)N2CCC[C@@H]2C(N)=O)sc1-c1ccnc(C(C)(C)C(F)(F)F)c1`, the Potency was 8.33 µM (active) in test [1]; 3.32 µM (active) in test [3]; 4.69 µM (active) in test [10]; 3.32 µM (active) in test [6]; 20.9 µM (active) in [9]; 0.166 µM (active) in test [7]. Besides, the Potency result in test [5] is “inactive”.
Turning to `CO[C@@H]1[C@@H](O)[C@H](O)[C@@H](n2c3c(Cl)cccc3c3c4c(c5c6cccc(Cl)c6[nH]c5c32)C(=O)NC4=O)O[C@@H]1CO`, the Potency in test [1] was 1.48 µM (active); in test [3], 0.166 µM (active); in [8] it was 0.662 µM (active); in test [4], 0.235 µM (active); in [10] it was 1.05 µM (active); in test [5] it was 1.48 µM (active). Also, the results for the Potency in test [6], in test [9] and in test [7] were 2.35 µM (active), 5.9 µM (active) and 2.96 µM (active), respectively.
Turning to `C[C@@H](NCc1cc2ccccc2[nH]1)c1cccc2ccccc12`, the Potency result in test [1], in test [2], in test [8], in test [5], in test [6] and in test [9] was “inactive” in each case. Further, the Potency entry in test [7] is “inactive”.
